From ChEMBL document CHEMBL4513216, “Probing the Open Global Health Chemical Diversity Library for Multistage-Active Starting Points for Next-Generation Antimalarials” (ACS Infect Dis, 2020)
The whole screen tested about 69,000 compounds, of which about 8,600 (12%) showed an effect of 50% or more. What follows is part of a selection rich in strong results, with near analogues and random picks from the rest.

Tested on: Plasmodium berghei
Assay: Screen against P. berghei liver stage (PbLuc), transformed with Luciferase, at 10uM
Assay type: functional, HepG2
Conditions: tested at 10 uM

| SMILES | INHIBITION [%] |
| --- | --- |
| Cc1ccc(N(C)C2CCN(C(=O)c3n[nH]c4c3CCC4)CC2)nn1 | -20.3 |
| c1ncc2c(n1)CN(CC1CCCCO1)CC2 (centres undefined) | 87.1 |
| COCCNc1nc(NCCc2ccccc2)nc2nccnc12 | -14.9 |
| Cc1nc(O)ccc1C(=O)NCc1ncoc1C | -17.3 |
| CCc1ccc(CC(=O)N2CCN(c3nccn3C)CC2)cc1 | 27 |
| CN1CCCC[C@@H]2[C@H]1[C@@H](c1ccccc1)CCN2C(=O)c1cnccn1 | 46.1 |
| Cc1nn(C)cc1-c1cncn1CCc1ccc2c(c1)OCCO2 | 27.6 |
| CCN(CC)CCNC(=O)c1cnc(-c2ccccc2)nc1 | -8.07 |
| CCOC(=O)C1CCN(C(=O)CN2CCCC2c2ccccc2C)CC1 (centres undefined) | 70.1 |
| Cc1ccc(-c2ccnc(NC(c3ncccc3C)C3CC3)n2)c(C)n1 (centres undefined) | 51.2 |
| O=C1NCC2(CCCN(C(=O)c3c[nH]nc3C3CCCCC3)C2)O1 (centres undefined) | 31.8 |
| CCN(CC)Cc1ccc(C(=O)N2CCCC2Cn2cccn2)o1 (centres undefined) | 4.05 |
| Cc1ccc(N2CCO[C@@H]3CN(Cc4cccc(C)n4)CC[C@@H]3C2)nn1 | 52.3 |
| Cc1ccc(N2CC[C@H]3OCC[C@@]3(C(=O)NCC3CC3)C2)nn1 | 12.5 |
| Cc1cn2nc(N3CCCCC3Cn3cccn3)sc2n1 (centres undefined) | 11.6 |
| CN(CC1COc2ccccc2O1)C(=O)NCCCn1cccn1 (centres undefined) | -14.4 |
| CS(=O)(=O)N[C@H]1CCO[C@]2(CCN(C(=O)c3ccccn3)C2)C1 | 4.27 |
| Cc1c(C(C)NC(=O)C2CCCC2)cnn1C (centres undefined) | -8.87 |
| O=C(Nc1ccc(Br)cc1F)c1ccc(N2CCOCC2)nn1 | 52.3 |
| Cn1cc(CN2CCC[C@]3(C[C@@H](Oc4ncccc4F)CO3)C2)cn1 | 35.5 |
| NCCc1n[nH]c(=O)n1-c1cccc2ccccc12 | 30 |
| Cc1ccc(-c2nc(CN3CCn4c(nnc4C4CC4)C3)co2)cc1 | -25.9 |
| c1ccc2c(Cc3nnc([C@H]4CCN(C5CCOCC5)C4)o3)c[nH]c2c1 | 56.1 |
| Cc1ccc(NC2CCN(C(=O)CCc3ccsc3)CC2)nn1 | -59.4 |
| O=C1CCNc2ncc(-c3ccccc3Cl)cc2CN1C1CC1 | 50.2 |
| COc1cccc(N2CCN(CCC(=O)NC3CCCC3)CC2)c1 | 24.5 |
| CC(C)N1CC[C@@H]2OC[C@H](C(=O)Nc3cccnc3)C[C@@H]2C1 | -25.1 |

| SMILES | INHIBITION [%] |
| --- | --- |
| Cc1nccn1-c1ccc(NS(=O)(=O)c2cnn(C(C)C)c2)cn1 | -2.97 |
| O=C(Cc1cccs1)NCC1(O)CCSCC1 | -24.5 |
| Cc1cn2c(n1)CCC(NS(=O)(=O)c1ccc(C)s1)C2 (centres undefined) | 34.4 |
| Cc1noc(C)c1C1CCCN1C(=O)c1cn2ccsc2n1 (centres undefined) | 12.9 |
| CCn1c(CN(C)Cc2csc(C)n2)nc2cc(F)ccc21 | 45.2 |
| O=C(c1ccc[nH]1)N1CCc2c(cccc2S(=O)(=O)N2CCOCC2)C1 | 22.2 |
| Cc1cc(CN(C)C(=O)NCC(C)N2CCc3ccccc32)no1 (centres undefined) | 15.6 |
| C[C@H]1CN(c2ccccn2)C[C@@]12CCN(c1cccnc1)C2=O | 8.66 |
| CCC(CC)NC(=O)c1nc2n(n1)-c1ccccc1S(=O)(=O)N2 | -9.07 |
| c1ccc(-c2nc(CN3CCOC(Cn4cncn4)C3)cs2)cc1 (centres undefined) | 18.2 |
| COC(=O)C(CNC(=O)Nc1nncs1)Cc1cccc(C)c1 (centres undefined) | 76.8 |
| COCc1ncc(CN(Cc2ccncc2)Cc2ccc(C)s2)cn1 | 61.9 |
| Cn1cc(C(=O)NCc2cncc3c2CCN(S(C)(=O)=O)C3)cn1 | 38.5 |
| CCC(=O)N1C[C@@H](C(=O)NC)[C@H](c2ccnc(N3CCCC3)n2)C1 | 1.93 |
| O=C(c1c2c(NCC3CC3)ncnc2n2ccccc12)N1CCOCC1 | 50.7 |
| COc1ccccc1OCCCc1cc(C#N)ccn1 | 45.7 |
| CC(NC1(CNC(=O)CC(C)(C)C)CCOCC1)c1ccccc1 (centres undefined) | -6.75 |
| COC(=O)COn1c(SCC(=O)OC)nc2ccccc2c1=O | 28.3 |
| CCCc1nc(CN2CCCN(Cc3nccn3C)CC2)no1 | 25.6 |
| COc1c(Cl)cccc1NCc1csc(NC(C)=O)n1 | 89.4 |
| Cc1cc(C)n(CC(C)CNC(=O)NCc2csc(C)n2)n1 (centres undefined) | 35.4 |
| CN(C)CCN1CCOCC2(C1)CN(Cc1ccco1)CCO2 (centres undefined) | 26.7 |
| Cc1cc(C)nc(NC2CCN(CCOC(C)C)CC2)n1 | 43.9 |
| Cc1csc2cc(C(=O)NC3CC3)cnc12 | -82.4 |
| COc1ccc(Cl)cc1C(=O)NCCNc1cnccn1 | -21.8 |
| CCc1nc(CN2CCCN(C(=O)c3c(C)noc3C)CC2)cs1 | 28.7 |
| CCOc1ccc(N(C)S(=O)(=O)c2c[nH]c(C(C)C)n2)cc1 | 10.3 |
